# TEAD-YAP block: TEAD-YAP interaction inhibition, primary screen, TEAD-YAP interaction inhibitor project, luminescence, HEK-TIYL cells; inhibition, % at 9.12 µM; 640,000 compounds, 1.4% hits; TEAD-Gal4/YAP UAS-luciferase luminescence; AID 1259422, 2018; in the data active = inhibition above about 32%
# FBW7 activator: FBW7 E3 ligase activators, primary screen, biochemical, AlphaScreen, human; AlphaScreen FBW7–phospho-cyclin E peptide binding, activator screen; 650,000 compounds, 0.13% hits; AID 1259310, 2017; F-box/WD repeat-containing protein 7 (Homo sapiens), Q969H0; normalized activity (activation), % at 26.1 µM; in the data active = normalized activity above about 1.9%;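 also: purified mutant Fbw7 with reduced substrate affinity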
# MITF primary: MITF inhibitors, primary screen, biochemical, AlphaScreen, human | Microphthalmia-associated transcription factor (Homo sapiens), O75030 | AlphaScreen MITF homodimerization, bead proximity signal | inhibition, % at 2.6 µM | 650,000 compounds, 0.91% hits | AID 1259374, 2018; in the data active = inhibition above about 50%
# Target sequence (O75030 whole entry, looked up): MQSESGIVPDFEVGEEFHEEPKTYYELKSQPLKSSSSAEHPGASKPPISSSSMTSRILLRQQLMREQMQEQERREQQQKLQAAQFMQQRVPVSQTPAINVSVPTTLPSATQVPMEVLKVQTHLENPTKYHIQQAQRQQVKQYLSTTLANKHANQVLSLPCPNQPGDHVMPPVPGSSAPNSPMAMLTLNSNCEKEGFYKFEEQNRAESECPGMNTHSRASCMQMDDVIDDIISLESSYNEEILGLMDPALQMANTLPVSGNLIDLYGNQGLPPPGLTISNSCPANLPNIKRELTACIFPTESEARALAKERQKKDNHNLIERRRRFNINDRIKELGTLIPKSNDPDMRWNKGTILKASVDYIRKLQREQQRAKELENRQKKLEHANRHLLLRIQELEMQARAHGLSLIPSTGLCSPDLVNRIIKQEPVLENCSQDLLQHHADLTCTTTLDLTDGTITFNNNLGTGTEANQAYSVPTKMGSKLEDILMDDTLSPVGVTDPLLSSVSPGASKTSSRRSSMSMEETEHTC
# GPR151 ag: activators of human GPR151, primary screen, cell-based, PathHunter beta-arrestin, luminescence; G-protein coupled receptor 151 (Homo sapiens), Q8TDV0; PathHunter beta-arrestin GPR151 cells; activation, % at 11.2 µM; 650,000 compounds, 1% hits; AID 1508602, 2020; in the data active = activation above about 4.9%
# Hits are given with their value; 0 = inactive; ! = a repeat was not active. Most compounds without a hit are left out; they make up all but 3.4% or so of the library.
SMILES,TEAD-YAP block,FBW7 activator,MITF primary,GPR151 ag
COC(=O)c1ccccc1NC(=O)CCS(=O)(=O)c1ccc(OC)cc1,0,0,0,0
COc1cc(Cl)cc(/C=N\NC(=O)c2ccc3c(c2)OCO3)c1O,74,0,0,0
O=C(c1ccc2cncc(-c3ccccc3)c2n1)N1CCOCC1,36.2,0,0,0
O=C(Nc1ccc(Br)cn1)c1cccc2ccccc12,32,0,0,0
O=C(Nc1ccccc1F)c1cc(F)ccc1[N+](=O)[O-],56,0,0,0
COc1ccc(OC)c(Nc2ncnc3c2cnn3-c2cccc(C)c2)c1,41.9,0,0,0
C1=Nc2ccccc2SC(c2cccnc2)=C1,86.0,0,0,0
COc1ccc(C(=O)Nc2cccc(NC(C)=O)c2)c(OC)c1,0,0,0,0
Cc1cc(OCC(=O)NN2CCN(C)CC2)ccc1[N+](=O)[O-],0,0,0,0
COc1ccc2cc(S(=O)(=O)NCc3ccccc3)ccc2c1,0,0,0,0
COc1cccc(C(=O)Nc2noc3ccccc23)c1,57,0,0,0
CCN1CCN(c2ncn(-c3ccc(Nc4nccc(-c5cncc(N6CCOCC6)c5)n4)cc3)n2)CC1,59.8,0,0,0
c1ccc(Nc2nc(Nc3ccncn3)nc3c2ncn3-c2ccsc2)cc1,0,0,0,0
O=c1/c(=C/c2ccc(Cl)c([N+](=O)[O-])c2)sc2nc3ccccc3n12,0,0,0,0
CCOc1ccc(N(CC)S(=O)(=O)c2cccc3cccnc23)cc1,53,0,0,0
O=C(c1ccccc1N1CCCC1)N1CCC(CO)(CCOc2ccccc2)CC1,0,0,0,0
COC(=O)CNC(=O)C(CC(C)C)NC(=O)C(Cc1ccccc1)NC(=O)OC(C)(C)C (stereo not given),0,0,0,0
Cc1ccccc1Oc1nc2c(C)cccn2c(=O)c1/C=C(\C#N)C(=O)NCC1CCCO1 (stereo not given),33,0,0,0
Cc1cc(/C=C(\C#N)C(=O)N2CCOCC2)c(C)n1C1CCCC1,32,0,0,0
O=C(NNC(=O)C1c2ccccc2Oc2ccccc21)Nc1ccc2c(c1)OCO2,61,0,0,0
Cn1c(-c2ccccc2)cn2cc(-c3ccc(F)cc3)nc12,97,0,0,0
CCCOc1ccc2c(-c3ccccc3)cc(=O)oc2c1C,0,0,0,0
Cc1ccc(Cl)cc1NC(=O)Cn1c2ccccc2c2nc(=O)cc(C)n21,0,0,0,0
O=C(O)COc1ccccc1/C=C1\C(=O)NC(=O)N(c2cccc([N+](=O)[O-])c2)C1=O,0,0,55,0
O=c1cc(-c2ccccc2)[nH]c2ccccc12,46.3,0,0,0
SMILES,TEAD-YAP block,FBW7 activator,MITF primary,GPR151 ag
CCC(Nc1ccc(Br)cc1)C(=O)N/N=C/c1cc(OC)ccc1O (stereo not given),0,0,0,0
COc1ccc(N2CCN(C(C)CC(=O)O)CC2)cc1 (stereo not given),0,0,72,0
CCOc1cc(CN2CCc3nnc(CCNC(=O)c4ccoc4)n3CC2)ccc1O,0,0,0,0
O=C(CCN1C(=O)c2cccc3cccc(c23)C1=O)Oc1ccc2c(c1)OCO2,0,0,0,0
COCCNC(=O)c1ccc2c(c1)CC(c1nc3ccc(-c4ccnc(N)n4)cc3[nH]1)CO2 (stereo not given),0,0,0,0
COc1ccccc1CNCc1ccccc1Br,0,0,0,0
O=c1c(-c2ccc(O)cc2)coc2cc(O)ccc12,73!,0,0,0
COc1cccc(-c2nnc(-c3ccc(N)cc3)o2)c1,41,0,0,0
CC1CCN(C(c2ccccc2)c2nnnn2Cc2ccccc2)CC1 (stereo not given),0,0,0,0
O=[N+]([O-])c1ccc(Cc2nnc(-c3ccc(F)cc3)o2)cc1,0,0,0,0
Cc1ccc(-c2nc3cccnc3s2)cc1NC(=O)C(F)(F)F,32,0,0,0
C=CCOc1c(/C=C2/SC(=S)N(CCC(=O)O)C2=O)cccc1OC,0,0,0,0

# Screening data as filed in PubChem BioAssay.
